Inconclusive results are not listed. The source made the active and inactive calls. Calls follow the shape of the dose curve; as a rule, active = well fitted inhibition curve with a large enough effect; inconclusive = small, poorly fitted or top-dose-only effect; inactive = flat fitted curve, though single readings scatter.
Target: Glutathione peroxidase 1 (Homo sapiens) (UniProt P07203)
Assay: Primary qHTS Assay for Inhibitors of Recombinant Selenoprotein Glutathione Peroxidase 1 (GPX1) (AID 1845191); also: nearly all actives have a fitted effect of over 65% in size
Details: recombinant GPX1, GR-coupled NADPH fluorescence, 15 min; series mostly up to 48.8 µM; activity, negative = inhibition: at the top concentration
How it was run: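 GPX1 10 nM, GR 100 nM, GSH 1 mM, NADPH 0.5 mM, CHP 0.5 mM (final). 30-min cpd preincubation, RT. Ex340/Em450 read t=0, t=15 min.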
% is scaled to controls: 0 for no effect and ±100 for the full control effect; potency is read from the fitted curve at half-maximal effect.

Sequence of Glutathione peroxidase 1 (Homo sapiens) (P07203 whole entry, looked up): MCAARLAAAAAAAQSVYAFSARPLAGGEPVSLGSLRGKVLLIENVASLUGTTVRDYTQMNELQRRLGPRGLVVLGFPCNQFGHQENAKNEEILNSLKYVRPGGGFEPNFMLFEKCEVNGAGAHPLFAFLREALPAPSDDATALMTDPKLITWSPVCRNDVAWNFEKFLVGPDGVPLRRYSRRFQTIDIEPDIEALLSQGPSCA

| Compound | activity, negative = inhibition | outcome | Potency |
| --- | --- | --- | --- |
| O=C(CCl)Nc1ccc(S(=O)(=O)c2ccc(NC(=O)CCl)cc2)cc1 | -2.14% (inactive) | – | – |
| Cn1cc(C2=C(c3cn(CCCN)c4ccccc34)C(=O)NC2=O)c2ccccc21 | – | inactive | – |
| CCN(C(=O)CO)[C@H]1CN(C(=Nc2cccc(OC(F)F)c2)NC#N)N=C1c1ccc(Cl)c(Cl)c1 | -21.8% (inactive) | – | – |
| CC(=O)c1cc2cccc(OCC(O)CNC(C)C)c2o1 (stereo not given) | – | inactive | – |
| C1CCC[C@H]2CCCN3CC[C@H](CCCCCC[C@@H]4CCCN5CC[C@H](CC1)O[C@H]45)O[C@H]23 | 1.08% [at 0.127 µM] (inactive) | – | – |
| CC(C)N(CCCCOCC(=O)O)c1cnc(-c2ccccc2)c(-c2ccccc2)n1 | – | inactive | – |
| CCCN1C[C@H](C)[C@@H](O)[C@](C)(O)[C@@H](CC)OC(=O)[C@H](C)[C@@H](O[C@H]2C[C@@](C)(OC)[C@@H](O)[C@H](C)O2)C(C)[C@@H](O[C@@H]2O[C@H](C)C[C@H](N(C)C)[C@H]2O)[C@](C)(O)C[C@H]1C (stereo not given in full) | – | inactive | – |
| CN1CCN(C(c2ccc(Cl)cc2Cl)c2sc3nc(-c4ccco4)nn3c2O)CC1 (stereo not given) | -18.3% (inactive) | – | – |
| O=C(CCc1cc(=O)[nH]o1)N[C@H](C1CCNCC1)C1CC(O)C1 (stereo not given in full) | 2.98% (inactive) | – | – |
| C#C[C@]1(O)CC[C@H]2[C@@H]3CCC4=CC(=O)CC[C@@H]4[C@H]3C(=C)C[C@@]21CC | – | inactive | – |
| OCCN1CCN(C(c2ccc(Cl)cc2Cl)c2sc3nc(-c4ccco4)nn3c2O)CC1 (stereo not given) | -9.13% (inactive) | – | – |
| CC(C)(C)c1ccc(S(=O)(=O)Nc2ccc(-n3ccnc3)cc2)cc1 | -13.1% (inactive) | – | – |
| CN(C)c1ccc(C(=O)NCCCCCC(=O)NO)cc1 | – | inactive | – |
| CCCCCCC(COC(=O)c1cccnc1)(COC(=O)c1cccnc1)COC(=O)c1cccnc1 | -7.09% (inactive) | – | – |
| O=C(N[C@H]1CCS[C@H]2CCC[C@@H](C(=O)O)N2C1=O)[C@@H](S)Cc1ccccc1 | – | – | 10.1 µM (active) |
| CCn1c(-c2nc3cc(C(=O)N4CCC[C@@H](N)C4)cc(OC)c3n2C)cc2ccccc21 | – | inactive | – |
| CCC(=O)OCC(=O)[C@]1(OC(=O)CC)[C@H](C)C[C@H]2[C@H]3[C@H]([C@@H](O)C[C@@]21C)[C@@]1(C)C=CC(=O)C=C1C[C@H]3Cl | -6.62% (inactive) | – | – |
| O=c1cc(N2CCOCC2)oc2c1ccc1ccccc12 | -20.2% (inactive) | – | – |
| Fc1ccc(N2CCN(c3nc4ccccc4c4nc(-c5cccnc5)nn34)CC2)cc1 | – | inactive | – |
| CCc1c(C(=O)Nc2cc(S(=O)(=O)N(CC)CC)ccc2O)[nH]c(C)c1C(C)=O | -26.4% (inactive) | – | – |

| Compound | activity, negative = inhibition | outcome | Potency |
| --- | --- | --- | --- |
| O=C1Cc2ccccc2N1 | -9.52% (inactive) | – | – |
| Cn1cc(C(=O)Cc2ccccc2)cc1/C=C/C(=O)NO | -14.2% (inactive) | – | – |
| Cc1cc(-c2nc3ncccc3o2)ccc1NC(=O)COc1ccc(C(C)(C)C)cc1 | – | inactive | – |
| C=C1/C(=C\C=C2/CCC[C@@]3(C)C2CC[C@@H]3[C@H](C)/C=C\[C@@H](O)C2CC2)C[C@@H](O)C[C@@H]1O (stereo not given in full) | -14.6% (inactive) | – | – |
| CN1C(=O)[C@]23C[C@H]4C(C)(C)[C@]5(CNc6c5ccc5c6OC=CC(C)(C)O5)C[C@@]41CN2CC[C@@]3(C)O | -27.5% (inactive) | – | – |
| C=C(C)CNc1ccc(C(C)C(=O)O)cc1 (stereo not given) | -16.7% (inactive) | – | – |
| O=C(NCC(=O)N1CCCCC1)Nc1ccc2nnsc2c1 | – | inactive | – |
| C[C@]12C=CC(=O)C=C1CC[C@@H]1[C@@H]2[C@@H](O)C[C@@]2(C)[C@H]1CC[C@]2(O)C(=O)COC(=O)c1cccc(S(=O)(=O)O)c1 | -1.49% (inactive) | – | – |
| Cc1ccc(S(=O)(=O)O)cc1 | – | inactive | – |
| [2H]C([2H])([2H])C(CCC[C@@H](C)[C@H]1CC[C@H]2/C(=C/C=C3\C[C@@H](O)C[C@H](O)C3=C)CCC[C@]12C)C([2H])([2H])[2H] | -9.12% (inactive) | – | – |
| C/C=C(\C)C(=O)O | – | inactive | – |
| O=C(O)CCN(O)C(=O)CCCCCCCCC1CC1 | -5.84% (inactive) | – | – |
| C=C1C/C(=C\C=C2/CCC[C@]3(C)[C@@H]([C@H](C)/C=C/C(C)C(C)C)CC[C@@H]23)[C@@H](O)C[C@@H]1O (stereo not given in full) | – | inactive | – |
| CO[C@H]1/C=C\O[C@@]2(C)Oc3c(C)c(O)c4c(O)c(c5c(c4c3C2=O)=NC2(CCN(CC(C)C)CC2)N=5)NC(=O)/C(C)=C\C=C/[C@H](C)[C@H](O)[C@@H](C)[C@@H](O)[C@@H](C)[C@H](OC(C)=O)[C@@H]1C | – | inactive | – |
| CCN(CCN(C)C)C(=O)CNCc1cc(C(=O)O)ccn1 | -18.1% (inactive) | – | – |
| Cc1ccc(-c2nc(-c3cc4cccc(OCc5cccc(C)c5)c4oc3=O)no2)cc1 | – | inactive | – |
| Cc1cc(Nc2cccc(C(F)(F)F)c2)nc2ccc(NC(=O)c3ccc(=O)[nH]c3)cc12 | – | inactive | – |
| O=C(O)c1ccnc2cc(C(OCCCN3CCCCC3)c3ccccc3Cl)[nH]c12 (stereo not given) | -5.04% (inactive) | – | – |
| Oc1c(Br)cc(Br)cc1CNC1CCC(O)CC1 (stereo not given) | -14.5% (inactive) | – | – |
| CN(Cc1ccccc1)C(=O)[C@H](NC(=O)c1cc2cc(NC(=O)c3ccccc3-c3ccc(C(F)(F)F)cc3)ccc2n1C)c1ccccc1 | -18.3% (inactive) | – | – |
